E coli RNAP – E. coli RNAP inhibitors, biochemical; DNA-directed RNA polymerase subunit beta (Escherichia coli (strain K12)), P0A8V2; E. coli RNA polymerase, fluorescence transcription assay; inhibition, %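 (tested at 10 µM)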; actives 0.2% (n = 62,000); AID 559, 2006; in the data active = inhibition above about 20%;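 also: 0% = enzyme without compound and 100% = no enzyme blank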
Mac1 fbg inh – inhibitors of CD11b/CD18 adhesion to fibrinogen, primary screen, K562 cells, luminescence | actives 0.54% (n = 93,000) | inhibition, % at 10 µM | ATPlite luminescence; Mn2+ added to activate the integrin;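 active = primary inhibition of 50% or more at 10 µM, then 40% or more on retest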
Mac1 fbg enh – enhancers of CD11b/CD18 adhesion to fibrinogen, primary screen, K562 cells, luminescence; activation, % at 10 µM; actives 0.07% (n = 93,000); ATPlite luminescence; Integrin beta-2 (Homo sapiens) + Integrin alpha-M (Homo sapiens), P05107+P11215;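 active = 10 µM primary screen giving 50% or more activity, confirmed by 40% or more on retest at that dose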
Cav3 T inh – Cav3.2 calcium influx blockers – cell-based, Fluo-4 calcium fluorescence, FDSS, MLSMR library, primary screen; actives 4% (n = 100,000); B-score at 10 µM; Cav3.2-expressing cells; hits give low values;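 active = single-dose well whose peak fluorescence ratio is a statistical outlier from its plate by either plate-standardised score or position-corrected B-score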
Pyk2 oligo antag – antagonists of Pyk2 self-association, primary screen, Q293 cells, FERM NanoBiT luminescence, HTS; z-score (the deposit names both 25 µM and 10 µM); Protein-tyrosine kinase 2-beta (Homo sapiens), Q14289; actives 0.83% (n = 99,000); hits give low values;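 active = Z-score of -3 or lower, scaled per plate to the spread of control and sample wells; inactive = z-score above -3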;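 also: negative z-score means lost luminescence so less FERM oligomerization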
Target sequence (Q14289 whole entry, looked up): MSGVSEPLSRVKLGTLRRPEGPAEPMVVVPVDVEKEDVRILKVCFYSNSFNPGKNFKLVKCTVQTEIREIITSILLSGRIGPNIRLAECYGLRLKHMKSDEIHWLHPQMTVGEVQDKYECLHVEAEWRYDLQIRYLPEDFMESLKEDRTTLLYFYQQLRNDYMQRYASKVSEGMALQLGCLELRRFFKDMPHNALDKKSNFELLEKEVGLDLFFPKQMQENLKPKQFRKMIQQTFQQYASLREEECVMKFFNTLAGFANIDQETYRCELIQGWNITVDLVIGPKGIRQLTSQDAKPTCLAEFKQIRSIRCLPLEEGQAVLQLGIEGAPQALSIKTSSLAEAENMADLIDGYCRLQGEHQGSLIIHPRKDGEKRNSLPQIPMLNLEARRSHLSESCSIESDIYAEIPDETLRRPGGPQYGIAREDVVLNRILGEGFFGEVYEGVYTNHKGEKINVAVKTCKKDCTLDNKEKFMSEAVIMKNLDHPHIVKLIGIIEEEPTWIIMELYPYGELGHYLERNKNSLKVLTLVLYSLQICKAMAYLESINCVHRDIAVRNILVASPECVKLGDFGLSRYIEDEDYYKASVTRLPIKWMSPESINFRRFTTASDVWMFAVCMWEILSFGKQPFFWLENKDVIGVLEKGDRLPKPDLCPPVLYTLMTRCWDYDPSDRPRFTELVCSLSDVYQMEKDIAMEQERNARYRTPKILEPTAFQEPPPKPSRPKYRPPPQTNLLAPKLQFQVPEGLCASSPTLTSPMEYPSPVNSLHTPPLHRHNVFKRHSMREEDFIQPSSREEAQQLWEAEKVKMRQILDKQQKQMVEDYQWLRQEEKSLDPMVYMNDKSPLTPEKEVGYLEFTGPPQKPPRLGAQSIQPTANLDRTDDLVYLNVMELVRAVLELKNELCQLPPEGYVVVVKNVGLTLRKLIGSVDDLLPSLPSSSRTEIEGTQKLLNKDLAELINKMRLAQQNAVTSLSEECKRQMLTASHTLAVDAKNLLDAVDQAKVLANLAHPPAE
Active calls of the source: *; · = no result given. Compounds with a hit are over-represented: about 4.2% of the library has one in this group of screens.

SMILES	E coli RNAP	Mac1 fbg inh	Mac1 fbg enh	Cav3 T inh	Pyk2 oligo antag
CCCC(=O)N1c2ccccc2C(N(C(C)=O)c2ccccc2)CC1C (configuration not stated)	·	·	·	·	1.6
O=C(OCC#CCSc1nnc(-c2ccncc2)o1)c1cccs1	9	0	-3	-4.3*	1.9
O=C(c1ccc(Cl)cc1)N1CCC(O)(CSc2ccc(Cl)cc2)CC1	·	·	·	-6.5*	-0.79
O=C(NCc1ccco1)c1cc(-c2ccncc2)nc2ccccc12	2	-5	4	-5.8*	-0.23
Cc1ccc(S(=O)(=O)NCc2ccncc2)cc1	12	69*	-5	1.3	1.4
Cc1cc(OCC(=O)Nc2ccncc2)cc(C)c1Br	·	84*	-9	-1.3	1.1
Cc1ccc(C)c(SCC(=O)Nc2cc(C)nn2-c2ccc(F)cc2)c1	·	2	1	·	·
Cc1cccc(NC(=S)NC(=O)C(c2ccccc2)c2ccccc2)n1	·	·	·	-0.033	0.29
Cn1ncc2c(Nc3ccc4ccccc4c3)ncnc21	21*	6	-4	0.1	0.22
Cc1nn(Cc2ccc(Cl)cc2Cl)c(C)c1NC(=O)c1sc2ccccc2c1Cl	·	-14	31	-0.92	2.3
CC1(c2nnc(-c3ccccc3)o2)CC(c2ccccc2)=NO1 (configuration not stated)	·	·	·	-1.4	·
CCCCCCC(=O)N1C/C=C\C(c2ccc(OC)cc2)N(Cc2ccc(F)cc2)C(=O)[C@H]1Cc1ccccc1 (some centres not stated)	·	·	·	-0.2	·
C=C(C)COc1ccc(-c2nc(N)ncc2-c2ccc(OC)cc2)c(O)c1	3	·	·	-0.29	·
COc1ccc(-c2cc(-c3ccc(Br)cc3)nc3ncnn23)cc1OC	·	18	5	-0.99	0.24
Cc1onc(-c2ccccc2Cl)c1C(=O)Oc1cc(N)n(S(=O)(=O)c2ccc(F)cc2)n1	2	-6	-6	-0.57	0.6
Cc1ccc(NC(=O)CN(C)S(=O)(=O)c2cccc3nsnc23)cc1Cl	6	-50	7	-7.2*	0.71
C/C(CC(=O)NCc1ccco1)=N\NC(=O)Cc1ccc(Cl)cc1	·	·	·	-0.77	0.22
CCCCCC/C(=N\NS(C)(=O)=O)c1ccccc1	·	2	-1	-4.9*	-0.12
O=S(=O)(c1ccccc1)c1cnc(-c2cccnc2)nc1-c1ccc(Cl)cc1Cl	·	12	4	·	-1.7
COc1ccc(OCCNS(=O)(=O)c2ccc3oc4ccccc4c3c2)cc1	·	-1	1	-0.4	-0.67
COc1ccc(CCNC(=O)N2c3ccccc3Sc3ccccc32)cc1	·	·	·	-5.9*	-2.3
O=C(CSc1ccc2nnc(-c3ccc(Cl)cc3)n2n1)N1CCc2ccccc21	·	-18	9	·	·
Cc1ccc(S(=O)(=O)N2CC=C(c3ccc(F)cc3)CC2)cc1	·	41	0	·	·
CC1=CCC(C(=O)N/N=C/c2cccs2)C(c2ccc(F)cc2)C1 (configuration not stated)	·	·	·	-5.3*	-0.62
Cc1c(NC(=S)NC(NC(=O)C(C)(C)C)C(Cl)(Cl)Cl)c(=O)n(-c2ccccc2)n1C (configuration not stated)	·	·	·	·	0.89
SMILES	E coli RNAP	Mac1 fbg inh	Mac1 fbg enh	Cav3 T inh	Pyk2 oligo antag
CN(CC(=O)Nc1ccc(F)c(F)c1)S(=O)(=O)c1cccc2nsnc12	1	·	·	-0.26	0.22
CC(C)CC(=O)NC(NC(=S)Nc1cccc2cccnc12)C(Cl)(Cl)Cl (configuration not stated)	·	-7	-2	-0.035	-0.19
Oc1ccc2ccccc2c1/C=N/c1nc2c(s1)CCCC2	·	6	-3	-0.042	0.71
O=C(CSc1ncc(C(F)(F)F)cc1Cl)N1CCN(S(=O)(=O)c2ccc(Cl)cc2)CC1	·	-3	1	·	-0.7
O=C(CN1CCN(c2ccccc2O)CC1)Nc1ccc2c(c1)CCC2	·	-15	-2	·	·
Cc1ccc(C(=O)c2c(C)oc3c2C(=O)C(=O)c2ccccc2-3)cc1	·	·	·	-3.9	-3.8*
C=CCn1c(COc2ccc3c(c2)CCCC3)nnc1SCC(=O)Nc1cccc(SC)c1	·	·	·	-4.4*	-0.42
CCNC(=O)/C(=C/c1ccco1)NC(=O)/C=C/c1ccccc1	·	-9	-2	0.0053	0.15
c1ccc(CC2=NCCN2)cc1	·	-9	-5	0.44	·
COC(=O)Oc1ccc(/C=N/NC(=O)CN(c2ccccc2Cl)S(C)(=O)=O)cc1OC	·	-9	-6	-0.27	-0.87
c1ccc(-c2nc3ccccn3c2NCc2ccc3c(c2)OCO3)cc1	·	·	·	-4.2*	-0.3
O=C(CSc1nnnn1-c1ccc(Cl)cc1)N1CCc2ccccc2C1	9	-2	1	-0.48	2.5
COc1ccccc1CNCC(O)(c1ccc(Cl)cc1)c1ccc(Cl)cc1	·	-2	-1	-4.5*	0.64
CC(C)NC(=S)Nc1ccc(Oc2ccccc2)cc1	·	8	1	-4.7*	-0.61
CC1CCc2cc(F)ccc2N1S(=O)(=O)c1ccc(Cl)nc1 (configuration not stated)	·	-1	-1	·	·
Cc1sc2ncnc(NCC(C)(C)N3CCOCC3)c2c1C	·	68*	-5	1.9	1.2
CC(C)(C)n1nc2c(c1NC(=O)c1ccc(S(=O)(=O)N3CCCC3)cc1)CSC2	5	-12	37	-3.5*	0.81
CCOc1ccccc1NC(=O)CSc1nnc(Cc2cccn2C)n1-c1ccc(F)cc1	4	-1	0	-9.3*	·
C=CCSC(=C(C#N)C#N)c1cc2c([nH]1)CCCC2	·	103	-10	-6.3*	0.34
CCN(CCNC(=O)CS(=O)(=O)Cc1nc(-c2cccc(OC)c2)oc1C)c1ccccc1	11	22	6	-9*	2.4
Cc1ccc(-c2cc(C(=O)NCC3CCCO3)no2)cc1 (configuration not stated)	6	5	1	0.4	0.1
CCOc1ccc(C(=O)CCC(=O)O)cc1	·	·	·	-0.043	-0.31
CCOc1ccc(NC(=O)c2cccc(OC(=S)N3CCC(C)CC3)c2)cc1	·	·	·	-4.3*	0.1
CCc1ccc(NC(=O)CSc2nnc(Cc3cccn3C)n2-c2ccc(F)cc2)cc1	4	-2	1	-4.1*	·
C#CCN1C(=O)C(O)(CC(=O)c2ccc3c(c2)OCCO3)c2ccccc21 (configuration not stated)	10	-1	1	-3.8*	·
CCOC(=O)c1ccccc1NC(=O)CSc1nnc(Cc2cccn2C)n1-c1ccc(F)cc1	-5	10	1	-5.5*	0.65
CCOc1ccc2[nH]c(=O)c(CN(CC3COCCO3)C(=O)c3ccco3)cc2c1 (configuration not stated)	8	0	2	0.96	0.95

Assay outcomes from PubChem BioAssay.
